Inconclusive results are not listed. Active and inactive are the calls of the source. How the source made its calls: active means hit-call score of the fitted dose curve at least 0.9, where 1 is the maximum; inconclusive means response in the unintended direction; inactive means score below 0.9.
Columns and labels:
AR (gene 367) [1] = target: AR (gene 367) (UniProt P10275); test: ACEA_AR_antagonist_80hr: ACEA Biosciences xCELLigence Real-Time Cell Analysis on Androgen Receptor Antagonism for Proliferation (AID 2283787);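 further: hits lower the impedance growth signal relative to DMSO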
Chain of AR (gene 367) (P10275 whole entry, looked up): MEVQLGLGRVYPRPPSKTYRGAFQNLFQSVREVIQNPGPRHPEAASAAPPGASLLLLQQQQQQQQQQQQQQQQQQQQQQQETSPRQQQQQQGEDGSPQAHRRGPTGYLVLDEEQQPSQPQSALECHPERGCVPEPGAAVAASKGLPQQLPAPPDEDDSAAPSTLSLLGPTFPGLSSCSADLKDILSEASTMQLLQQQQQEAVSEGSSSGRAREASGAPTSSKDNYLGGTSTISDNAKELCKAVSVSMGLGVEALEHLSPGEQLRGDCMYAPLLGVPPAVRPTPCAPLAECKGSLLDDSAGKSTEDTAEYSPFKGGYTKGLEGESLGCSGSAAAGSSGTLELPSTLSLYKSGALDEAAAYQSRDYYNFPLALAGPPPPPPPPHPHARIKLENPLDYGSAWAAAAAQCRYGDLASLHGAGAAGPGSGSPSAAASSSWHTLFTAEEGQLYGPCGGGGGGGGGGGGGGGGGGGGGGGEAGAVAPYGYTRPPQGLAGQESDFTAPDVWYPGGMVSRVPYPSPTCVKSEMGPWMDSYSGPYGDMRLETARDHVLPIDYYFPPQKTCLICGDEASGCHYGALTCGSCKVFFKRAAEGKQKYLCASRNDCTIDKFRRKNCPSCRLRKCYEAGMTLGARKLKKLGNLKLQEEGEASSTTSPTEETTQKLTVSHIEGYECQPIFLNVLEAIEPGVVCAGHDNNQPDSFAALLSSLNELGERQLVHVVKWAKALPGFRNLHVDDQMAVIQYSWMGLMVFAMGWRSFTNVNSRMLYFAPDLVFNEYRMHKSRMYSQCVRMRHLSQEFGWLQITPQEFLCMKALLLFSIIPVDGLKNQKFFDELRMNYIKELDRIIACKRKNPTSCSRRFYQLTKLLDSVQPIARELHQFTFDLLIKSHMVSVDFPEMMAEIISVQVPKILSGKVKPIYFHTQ
Procedure, shortened: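 Impedance readout (RT-CES), 80 h post-dose; loss-of-signal vs DMSO baseline. 22Rv1 cells in assay medium. Compounds: 8-pt 1:4 series, max 100 uM final, up to 0.5% DMSO; n = 2.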

AR (gene 367) [2] = target: AR (gene 367) (UniProt P10275); test: ACEA_AR_agonist_80hr: ACEA Biosciences xCELLigence Real-Time Cell Analysis on Androgen Receptor Agonism for Proliferation (AID 2283783);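 further: hits increase impedance growth signal above DMSO baseline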
Experimental: ACEA_AR_agonist is a cell-based, single-readout assay that uses 22Rv1, a human prostate cancer cell line, with measurements taken at 80 hours after chemical dosing in a 384-well plate, although TO5 and TO6 (mc0.srcf) used a 96-well plate. Differences in plate size can be ignored given data normalization.ACEA_AR_agonist_80hr is one of two assay component(s) measured or calculated from the ACEA_AR assay. It is designed to make measurements of real-time cell-growth kinetics, a form of growth reporter, as detected with electrical impedance signals by Real-Time Cell Electrode Sensor (RT-CES) technology.Data from the assay component ACEA_AR_agonist_80hr was analyzed in the positive analysis fitting direction relative to DMSO as the negative control and baseline of activity. Using a type of growth reporter, measures of the cells for gain-of-signal activity can be used to understand the signaling at the pathway-level as they relate to the geneAR Furthermore, this assay endpoint can be referred to as a primary readout, because this assay has produced multiple assay endpoints where this one serves a signaling function. To generalize the intended target to other relatable targets, this assay endpoint is annotated to the nuclear receptor intended target family, where the subfamily is steroidal.
The xCELLigence system Multi-E-Plate stations were used to measure the time-dependent response to chemicals. Each compound was tested in an eight-point, 1:4 serial dilution series starting at a maximum final concentration of 100 uM. A maximum starting concentration of 0.5% DMSO was present in the 100 uM chemical samples and was diluted along with the test article dilution series. The screen was performed in biological duplicate using two separate, 96-well, E-Plates 96 for each dilution series (n = 2). Positive controls (MG132 and testosterone) and a negative control (assay media) were tested in quadruplicate on each testing plate. […] Reference compounds were tested with 8 concentrations with 1:5 serial dilutions. All screening was carried out by ACEA Biosciences, Inc. (San Diego, CA). 22Rv1 cells purchased from ATCC were maintained in media supplemented with 10% fetal bovine serum (FBS). Before screening, 22Rv1 cells were preconditioned in assay medium. Cells were then detached and seeded in E-Plates 96 in assay medium. After overnight monitoring of growth once every hour, compounds were added to […] cells and remained in the medium until the end of the experiment. Cellular responses were then recorded once every 5 min for the first 5 h, and once every hour for an additional 100 h.

[3] = target: Estrogen receptor beta (Homo sapiens) (UniProt Q92731); test: ATG_hERb_XSP1: Attagene TRANS-FACTORIAL Multi-Species (XSP1) HepG2 Assay for human Estrogen Receptor (ESR2) (AID 2283788)
Chain of Estrogen receptor beta (Homo sapiens) (Q92731 whole entry, looked up, the tested form may be a part): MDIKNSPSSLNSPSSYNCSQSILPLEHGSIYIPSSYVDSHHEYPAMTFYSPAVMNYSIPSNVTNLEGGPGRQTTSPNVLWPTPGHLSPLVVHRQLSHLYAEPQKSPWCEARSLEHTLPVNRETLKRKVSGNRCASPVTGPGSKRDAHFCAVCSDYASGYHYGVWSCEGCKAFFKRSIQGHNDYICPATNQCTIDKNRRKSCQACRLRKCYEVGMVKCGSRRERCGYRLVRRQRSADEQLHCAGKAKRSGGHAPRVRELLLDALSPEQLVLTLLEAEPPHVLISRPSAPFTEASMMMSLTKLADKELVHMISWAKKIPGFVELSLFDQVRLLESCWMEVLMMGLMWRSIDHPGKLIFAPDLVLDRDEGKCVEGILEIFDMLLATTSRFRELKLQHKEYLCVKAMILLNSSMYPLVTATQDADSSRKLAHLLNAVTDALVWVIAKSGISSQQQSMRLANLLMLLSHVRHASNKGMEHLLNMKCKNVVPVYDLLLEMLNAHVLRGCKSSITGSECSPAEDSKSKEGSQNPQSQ
Procedure, shortened: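 Read-out: reporter mRNA induction by RT-PCR, HpaI digestion and capillary electrophoresis fluorescence, fitted in positive direction relative to DMSO baseline. Human liver HepG2 cells expressing ERβ-Gal4 fusion, dosed 24 h, medium containing 3 nM 6-alpha-fluorotestosterone.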

[4] = ATG_M_06_XSP1: Attagene TRANS-FACTORIAL Multi-Species (XSP1) HepG2 Assay for M06 Transcription Factor (Internal Marker) (AID 2283790)
Procedure, shortened: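 Transfected HepG2 multi-reporter system treated 24 h in the presence of 3 nM 6-alpha-fluorotestosterone. The M06 internal marker transcript was quantified by RT-PCR with capillary electrophoresis as a background control, and gain of signal was scored versus DMSO.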

[5] = ATG_M_61_XSP1: Attagene TRANS-FACTORIAL Multi-Species (XSP1) HepG2 Assay for M61 Transcription Factor (Internal Marker) (AID 2283797)
Procedure, shortened: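 HepG2 cells transiently transfected with multiplexed GAL4-driven reporter units, dosed 24 h with 3 nM 6-alpha-fluorotestosterone present. Reporter mRNA quantified by RT-PCR, 6-FAM labelling, HpaI digestion and capillary electrophoresis; internal-marker background control, gain of signal versus DMSO.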

[6] = ATG_M_19_XSP1: Attagene TRANS-FACTORIAL Multi-Species (XSP1) HepG2 Assay for M19 Transcription Factor (Internal Marker) (AID 2283798)
Procedure, shortened: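 HepG2 cells transiently transfected with multiplexed GAL4-UAS reporter units, dosed 24 h with 3 nM 6-alpha-fluorotestosterone present for partial AR stimulation. Reporter mRNA measured by RT-PCR with capillary electrophoresis; gain-of-signal fitted relative to DMSO.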

[7] = ATG_M_32_XSP1: Attagene TRANS-FACTORIAL Multi-Species (XSP1) HepG2 Assay for M32 Transcription Factor (Internal Marker) (AID 2283799)
Procedure, shortened: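 HepG2 cells transiently transfected with multi-species TRANS reporter units, dosed 24 h with 3 nM 6-alpha-fluorotestosterone present. Internal-marker reporter mRNA quantified by RT-PCR and capillary electrophoresis; positive-direction fit versus DMSO.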

[8] = tested on: zebrafish Peroxisome Proliferator-activated Receptor gamma (PPARg), gene 557037; test: ATG_zfPPARg_XSP1: Attagene TRANS-FACTORIAL Multi-Species (XSP1) HepG2 Assay for zebrafish Peroxisome Proliferator-activated Receptor gamma (PPARg) (AID 2283801)
Procedure, shortened: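 HepG2 cells transiently transfected with GAL4-UAS reporter units including a zebrafish PPARg–GAL4 chimera, dosed 24 h with 3 nM 6-alpha-fluorotestosterone present. Reporter mRNA quantified by RT-PCR, FAM labelling, HpaI digestion and capillary electrophoresis; induction versus DMSO.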

[9] = target: Nuclear receptor subfamily 1 group I member 2 (Mus musculus) (UniProt O54915); test: ATG_mPXR_XSP1: Attagene TRANS-FACTORIAL Multi-Species (XSP1) HepG2 Assay for mouse Pregnane X Receptor (PXR) (AID 2283803)
Chain of Nuclear receptor subfamily 1 group I member 2 (Mus musculus) (O54915 whole entry, looked up, the tested form may be a part): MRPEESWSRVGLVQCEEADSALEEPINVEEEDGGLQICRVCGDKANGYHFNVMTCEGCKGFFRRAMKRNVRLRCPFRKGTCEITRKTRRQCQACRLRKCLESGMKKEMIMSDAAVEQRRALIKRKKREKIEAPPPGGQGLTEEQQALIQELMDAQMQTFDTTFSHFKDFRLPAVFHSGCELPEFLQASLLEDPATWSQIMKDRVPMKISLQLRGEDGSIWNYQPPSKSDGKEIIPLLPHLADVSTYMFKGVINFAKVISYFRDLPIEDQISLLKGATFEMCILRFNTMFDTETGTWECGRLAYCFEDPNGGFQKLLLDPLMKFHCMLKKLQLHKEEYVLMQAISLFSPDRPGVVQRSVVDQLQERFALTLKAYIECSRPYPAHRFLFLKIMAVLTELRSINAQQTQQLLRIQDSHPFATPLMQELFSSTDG
Procedure, shortened: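 Transiently transfected HepG2 cells expressing a receptor-Gal4 chimera drive a GAL4-UAS reporter; 3 nM 6-alpha-fluorotestosterone included. Reporter mRNA read 24 h post-dose by RT-PCR and capillary electrophoresis; gain of signal relative to DMSO.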

[10] = tested on: turtle Thyroid Hormone Receptor, alpha (TRa), gene 101949057; test: ATG_trTRa_XSP1: Attagene TRANS-FACTORIAL Multi-Species (XSP1) HepG2 Assay for turtle Thyroid Hormone Receptor, alpha (TRa) (AID 2283806)
Procedure, shortened: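 HepG2 cells transiently transfected with GAL4-UAS reporter units and chimeric receptor-Gal4 constructs, with 3 nM 6-alpha-fluorotestosterone present. Reporter mRNA was quantified 24 h after dosing by RT-PCR, 6-FAM labelling and capillary electrophoresis; gain of signal versus DMSO.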

SMILES: CCC/C=C/C=O
- outcome (AR (gene 367) [1]): inactive

SMILES: O=Nc1ccc(Nc2ccccc2)cc1
- outcome (AR (gene 367) [2]): inactive
- outcome (AR (gene 367) [1]): inactive

SMILES: CCCCCCCCCCCCCOS(=O)(=O)O
- outcome (AR (gene 367) [2]): inactive

SMILES: BrC1CCC(Br)C(Br)CCC(Br)C(Br)CCC1Br (stereo not given)
- outcome (AR (gene 367) [1]): inactive

SMILES: O=c1cc(-c2ccccc2)oc2cc(O)cc(O)c12
- AC50 (AR (gene 367) [2]): 0.0729 µM (active)
- outcome (AR (gene 367) [1]): inactive

SMILES: COc1ccc(O)cc1
- outcome (AR (gene 367) [1]): inactive

SMILES: CCCCCCCCCCCCCCCC(=O)OC[C@H](O)[C@H]1OC(=O)C(O)=C1O
- AC50 (AR (gene 367) [1]): 7.84 µM (active)

SMILES: CCCCC[Si](OCC)(OCC)OCC
- outcome (AR (gene 367) [1]): inactive

SMILES: c1ccc2[nH]ccc2c1
- outcome (AR (gene 367) [1]): inactive

SMILES: C[Si](O[Si](C)(C)C)O[Si](C)(C)C
- outcome (AR (gene 367) [2]): inactive
- outcome (AR (gene 367) [1]): inactive

SMILES: CCCOCC(C)O (stereo not given)
- outcome (AR (gene 367) [2]): inactive

SMILES: CN(CCOc1ccc(CC2SC(=O)NC2=O)cc1)c1ccccn1 (stereo not given)
- outcome [3]: inactive
- outcome [4]: inactive
- outcome [5]: inactive

SMILES: CN(C)C(=N)N=C(N)N
- outcome [6]: inactive
- outcome [7]: inactive
- outcome [8]: inactive
- AC50 [9]: 64.4 µM (active)
- outcome [10]: inactive

SMILES: O=C[C@@H](O)[C@H](O)[C@H](O)CO
- outcome (AR (gene 367) [1]): inactive

SMILES: CCN(CC)c1ccc(C(=C2C=CC(=[N+](CC)CC)C=C2)c2ccc(S(=O)(=O)O)cc2S(=O)(=O)[O-])cc1
- outcome (AR (gene 367) [1]): inactive

SMILES: NCCCN1CCOCC1
- outcome (AR (gene 367) [1]): inactive
